Assay outcomes (PubChem BioAssay)
Most compounds without a hit are left out; they make up all but 17% or so of the library.
HepG2 viability: counter-screen for TGF-b inhibitors: cytotoxicity in HepG2 cells; HepG2 CAGA-GFP viability, ATP luminescence, 18 h; Potency, µM (titrated, usually from 46.1 µM), for inactives: at the highest dose activity change, negative = cytotoxicity, most hits filed as cytotoxic; hit rate 0.76% among 410,000
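HepG2 CAGA-GFP cells (1000/well, DMEM with 1% FBS) received compound, then TGF-beta at 500 pg/mL final, and were incubated 18 hours at 37 degrees C. Viability was read by CellTiter-Glo luminescence. Media-only wells were set as complete cell-killing and DMSO as no toxicity.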
TDP1 cell noCPT: qHTS for Inhibitors of human tyrosyl-DNA phosphodiesterase 1 (TDP1): qHTS in cells in absence of CPT | DT40 Tdp1-/- hTDP1 cells, no CPT, ATP luminescence, 48 h | AID 686978, 2013 | hit rate 15% among 420,000 | Potency, µM (titrated, usually from 46.2 µM), for the others: top-dose activity change, negative = growth inhibition, most hits filed as inhibitors; also: % is scaled to controls: 0 for no effect and ±100 for the full control effect; nearly all actives have a fitted effect of over 55% in size
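Seeded 400 DT40-hTDP1 cells/well (vehicle DMSO, no 20 nM CPT); pinned compounds; ≥48 hr at 37 °C; CellTiter-Glo luminescence as viability measure.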
DT40 TDP1 CPT: DT40-hTDP1 cell growth loss with CPT; chicken DT40 Tdp1-/-;hTDP1 cells + 20 nM CPT, ATP luminescence, 48 h; Potency, µM (titrated, usually from 46.2 µM), for inactives: top-dose activity change, negative = growth inhibition, most hits filed as inhibitors; hit rate 12% among 420,000; also: % is scaled to controls: 0 for no effect and ±100 for the full control effect; nearly all actives have a fitted effect of over 55% in size
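Chicken DT40 Tdp1-/- cells stably complemented with human TDP1 were seeded at 400 cells/well in medium containing 20 nM camptothecin, exposed to pin-transferred compounds, and grown at 37 °C for at least 48 hr. Viability was read as ATP luminescence.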
HT1080-NT tox: kills 2HG-producing HT-1080-NT fibrosarcoma cells; HT-1080-NT fibrosarcoma viability, CellTiter-Glo ATP luminescence, 48 h; Potency, µM (top dose mostly 46.1 µM), without a hit: at the highest dose activity, negative = less viability, actives largely listed as cytotoxic; hit rate 1.6% among 360,000;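 also: NT is the 2HG producing partner of a matched IDH1 knockdown line; 0% = DMSO-treated cells and -100% = media-only wells without cells; nearly all actives have a fitted effect of over 55% in size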
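Viability of the 2HG-overproducing fibrosarcoma line after 48 hours of compound exposure at 37 degrees C was determined by luminescence with CellTiter-Glo, and concentration-effect curves were then fitted and categorized.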
HT1080 IDH1KD tx: HT-1080 IDH1 knockdown cell toxicity (counter line) | HT-1080 IDH1 knockdown viability, ATP luminescence, 48 h | Potency, µM (titrated, usually from 46.1 µM), inactives show at the top dose activity, negative = toxicity, most hits filed as cytotoxic | hit rate 2% among 360,000;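 also: 0% = DMSO wells and -100% = cell-free medium wells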
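In this qHTS, HT-1080 cells depleted of IDH1 are exposed for 48 h at 37 °C to compound titrations. Toxicity is scored from CellTiter-Glo luminescence, with DMSO as full viability and medium alone as none.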
TGFb SMAD3 inh: TGF-b pathway inhibition. Potency, µM (doses to about 46.1 µM), without a hit: at the top dose activity, negative = inhibition, usual class: inhibitors. HepG2 CAGA-GFP TGF-b/SMAD3 reporter, GFP fluorescence, 18 h; TGF-beta stimulated, 500 pg/mL final. AID 588855. hit rate 1.2% among 410,000; also: % is scaled to controls: 0 for no effect and ±100 for the full control effect; nearly all actives have a fitted effect of over 65% in size
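HEPG2 CAGA-GFP reporter cells (1000/well, DMEM with 1% FBS) received compounds, then recombinant TGF-beta at 500 pg/mL final for 18 hours at 37 degrees C. Per-cell GFP summed per well was normalised to unstimulated and stimulated DMSO controls before curve fitting.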
Numbers without * were called inactive. Calls follow the shape of the dose curve; as a rule, active = well fitted curve in the direction sought with a large enough effect; inconclusive = small, poorly fitted or top-dose-only effect, or another doubt; inactive = no such curve, though single readings can be large; an effect the other way counts as inactive or inconclusive. Potency is read from the fitted curve at half-maximal effect.

Screening Cc1c(NC(=O)[C@@H](NC(=O)c2ccc(Cl)c([N+](=O)[O-])c2)C(C)C)c(=O)n(-c2ccccc2)n1C returned HepG2 viability -2%, TDP1 cell noCPT inconclusive, DT40 TDP1 CPT 3%, HT1080-NT tox -2%, HT1080 IDH1KD tx 0% and TGFb SMAD3 inh 1%.
`COc1ccc2nc3ccccc3nc2c1N` gave HepG2 viability -26%, TDP1 cell noCPT 8.2µM*, DT40 TDP1 CPT inconclusive, HT1080-NT tox -24%, HT1080 IDH1KD tx inconclusive and TGFb SMAD3 inh inconclusive.
CN1C2CCC1CC(NC(=O)c1ccc(Cl)cc1)C2 (stereo unspecified) was read as HepG2 viability 20%, TDP1 cell noCPT -4%, DT40 TDP1 CPT -2%, HT1080-NT tox -2%, HT1080 IDH1KD tx 1% and TGFb SMAD3 inh 10%.
`Cc1cc(OCCCn2cnc3ccccc3c2=O)ccc1[N+](=O)[O-]` gave HepG2 viability 1%, TDP1 cell noCPT inconclusive, DT40 TDP1 CPT inconclusive, HT1080-NT tox 0%, HT1080 IDH1KD tx 4% and TGFb SMAD3 inh -16%.
Screening Cc1cc(OCCOCC[N+](C)(C)Cc2ccccc2)ccc1C(C)(C)CC(C)(C)C returned TDP1 cell noCPT 1.1µM* and DT40 TDP1 CPT 1.2µM*.
Cc1ccc([C@H]2C[C@@H](n3cc(COC(=O)c4ccccc4)nn3)[C@H](O)CN2Cc2cccs2)cc1 was read as HepG2 viability -13%, TDP1 cell noCPT 21µM*, DT40 TDP1 CPT inconclusive, HT1080-NT tox 5%, HT1080 IDH1KD tx 6% and TGFb SMAD3 inh 3%.
For COc1cc(OC)c(NC(=O)C(CC(C)C)N2Cc3ccccc3C2=O)cc1Cl (stereo unspecified) the results were HepG2 viability -8%, TDP1 cell noCPT inconclusive, DT40 TDP1 CPT 15µM* and TGFb SMAD3 inh inconclusive.
CCOC(=O)c1c(C)oc2c1c(C=NCC1CCCO1)c(O)c1ccccc12 (stereo unspecified) was read as HepG2 viability 3%, TDP1 cell noCPT 18µM*, DT40 TDP1 CPT inconclusive, HT1080-NT tox 9%, HT1080 IDH1KD tx -4% and TGFb SMAD3 inh -5%.
For CCn1c(=O)c(C(=O)CN2c3ccccc3CC2C)c(N)n(Cc2ccccc2)c1=O (stereo unspecified) the results were HepG2 viability -21%, TDP1 cell noCPT inconclusive, DT40 TDP1 CPT inconclusive, HT1080-NT tox -20%, HT1080 IDH1KD tx -18% and TGFb SMAD3 inh -24%.
CCc1ccc(CNC(=O)C2CCN(C(=O)c3ccc(-n4ccc5ccccc54)s3)CC2)cc1 was read as HepG2 viability -29%, TDP1 cell noCPT inconclusive, DT40 TDP1 CPT inconclusive and TGFb SMAD3 inh inconclusive.
`CCOC(=O)C1CCN(c2ncnc3c2oc2ccccc23)CC1` gave HepG2 viability -32%, TDP1 cell noCPT 16µM*, DT40 TDP1 CPT inconclusive, HT1080-NT tox inconclusive, HT1080 IDH1KD tx -5% and TGFb SMAD3 inh -18%.
For O=C(Nc1cccc(S(=O)(=O)N2CCOCC2)c1)C1COc2ccccc2O1 (stereo unspecified) the results were HepG2 viability -3%, TDP1 cell noCPT inconclusive, DT40 TDP1 CPT -27%, HT1080-NT tox 2%, HT1080 IDH1KD tx 12% and TGFb SMAD3 inh -3%.
For Cc1ccc2[nH]c3c(N4CCN(Cc5ccccc5)CC4)ncnc3c2c1 the results were HepG2 viability 7.9µM*, TDP1 cell noCPT 9.2µM*, DT40 TDP1 CPT 13µM*, HT1080-NT tox inconclusive, HT1080 IDH1KD tx 21µM* and TGFb SMAD3 inh inconclusive.
O=C1COc2ccc(-c3cc(-c4ccc(F)cc4)c4c(n3)-c3ccccc3OC4)cc2N1 was read as HepG2 viability 0%, TDP1 cell noCPT 5.8µM*, DT40 TDP1 CPT 6.5µM* and TGFb SMAD3 inh -25%.
